In PubChem BioAssay (NCATS):
Results filed as inconclusive are left out. Calls of active or inactive are those of the source. Calls follow the shape of the dose curve; as a rule, active = well fitted inhibition curve with a large enough effect; inconclusive = small, poorly fitted or top-dose-only effect; inactive = flat fitted curve, though single readings scatter.

Key:
PC26 = assay: qHTS profiling for inhibitors of Plasmodium falciparum proliferation (AID 504749); details: P. falciparum in erythrocytes, SYBR Green DNA, 72 h; series mostly up to 28.7 µM
In short: (§1)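 Three-day growth assay of blood-stage parasites in erythrocytes (0.3% parasitemia, 2.5% hematocrit) at 37 C, 5% CO2, quantified by SYBR Green DNA staining after overnight detergent lysis.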

PC49 = assay: as above; details: P. falciparum in erythrocytes, SYBR Green DNA, 72 h; series mostly up to 28.7 µM
In short: as §1

TAB109 = assay: as above; details: P. falciparum in erythrocytes, SYBR Green DNA, 72 h; series mostly up to 28.7 µM
In short: as §1

TAB165 = assay: as above; details: P. falciparum in erythrocytes, SYBR Green DNA, 72 h; series mostly up to 28.7 µM
In short: as §1

CRL-7250 = normal cell line; assay: Cytotoxic Profiling of Annotated Libraries Using Quantitative High-Throughput Screening (AID 1296008); details: Five cell lines viability, CellTiter-Glo ATP luminescence, 48-72 h; max response: active compounds read low; as to max response: % is scaled to controls: 0 for no effect and ±100 for the full control effect
In short: (§2)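 Cytotoxicity was measured as CellTiter-Glo ATP luminescence, read after 10 min at room temperature. Compound treatment of the cells lasted 48 or 72 hr at 37 degrees Celsius in a qHTS format.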

HaCat [1] = assay: as above; details: Five cell lines viability, CellTiter-Glo ATP luminescence, 48-72 h; max response: active compounds read low
In short: as §2

KB-3-1 = assay: as above; details: Five cell lines viability, CellTiter-Glo ATP luminescence, 48-72 h; max response: active compounds read low
In short: as §2

HACAT [2] = assay: qHTS assay to identify novel small-molecules to repurpose for Merkel cell carcinoma treatment (AID 1296009); details: MCC and control cell lines, CellTiter-Glo viability, 72 h; at 44.8 µM (top of the series) unless noted
In short: (§3)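 After compound transfer in DMSO, plates were kept 72 hr at 37 degree celsius. Luminescent ATP signal from CellTiter-Glo served as viability measure, normalized against DMSO and no-cell controls.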

MCC-26 = assay: as above; details: MCC and control cell lines, CellTiter-Glo viability, 72 h; series mostly up to 46 µM
In short: as §3

NIH3T3 = assay: Cytotoxic Profiling of Annotated Libraries Using Quantitative High-Throughput Screening (AID 1296008); details: Five cell lines viability, CellTiter-Glo ATP luminescence, 48-72 h; max response: active compounds read low; as to max response: % is scaled to controls: 0 for no effect and ±100 for the full control effect
In short: as §2

MCC-13 = assay: qHTS assay to identify novel small-molecules to repurpose for Merkel cell carcinoma treatment (AID 1296009); details: MCC and control cell lines, CellTiter-Glo viability, 72 h; series mostly up to 46 µM
In short: as §3

MKL-1 = assay: as above; details: MCC and control cell lines, CellTiter-Glo viability, 72 h; series mostly up to 46 µM
In short: as §3

P94_40 = assay: qHTS profiling for inhibitors of Plasmodium falciparum proliferation (AID 504749); details: P. falciparum in erythrocytes, SYBR Green DNA, 72 h; series mostly up to 28.7 µM
In short: as §1

PAD = assay: as above; details: P. falciparum in erythrocytes, SYBR Green DNA, 72 h; series mostly up to 28.7 µM
In short: as §1

PC15 = assay: as above; details: P. falciparum in erythrocytes, SYBR Green DNA, 72 h; series mostly up to 28.7 µM
In short: as §1

SC27B = assay: as above; details: P. falciparum in erythrocytes, SYBR Green DNA, 72 h; series mostly up to 28.7 µM
In short: as §1

TAB113 = assay: as above; details: P. falciparum in erythrocytes, SYBR Green DNA, 72 h; series mostly up to 28.7 µM
In short: as §1

HEK293 = assay: Cytotoxic Profiling of Annotated Libraries Using Quantitative High-Throughput Screening (AID 1296008); details: Five cell lines viability, CellTiter-Glo ATP luminescence, 48-72 h; max response: active compounds read low; as to max response: % is scaled to controls: 0 for no effect and ±100 for the full control effect
In short: as §2

W2 = assay: qHTS profiling for inhibitors of Plasmodium falciparum proliferation (AID 504749); details: P. falciparum in erythrocytes, SYBR Green DNA, 72 h; series mostly up to 28.7 µM
In short: as §1
Also: nearly all actives have a fitted effect of over 60% in size.
Potency is read from the fitted curve at half-maximal effect.

CC(=O)N/N=C/c1ccc([N+](=O)[O-])o1
inactive: Potency (PC26) | Potency (PC49) | max response (CRL-7250) -0.507% | outcome (HaCat [1]) | max response (KB-3-1) -2.33% | outcome (HACAT [2]) | Potency (MCC-26)
active: Potency (TAB109) 6310 nM | Potency (TAB165) 12600 nM

CCOC(=O)[C@H](CCc1ccccc1)N[C@@H](C)C(=O)N1Cc2ccccc2C[C@H]1C(=O)O
inactive: max response (CRL-7250) -9.56% | outcome (HaCat [1]) | max response (KB-3-1) 21.9% | max response (NIH3T3) -19.6% | outcome (HACAT [2]) | Potency (MCC-13)

C=C1C[C@H]2[C@@H]3C=C(C)C4=CC(=O)CC[C@]4(C)[C@H]3CC[C@]2(C)[C@@]1(OC(C)=O)C(C)=O
inactive: max response (CRL-7250) 1.09% | max response (HaCat [1]) -2.22% | max response (KB-3-1) 17.3% | max response (NIH3T3) -3.66% | Potency (MCC-13) | Potency (MCC-26) | Potency (MKL-1)

CCOc1ccc(Cc2nccc3cc(OCC)c(OCC)cc23)cc1OCC
inactive: Potency (P94_40) | Potency (PAD) | Potency (PC15) | Potency (SC27B) | Potency (TAB109) | Potency (TAB113) | max response (HaCat [1]) -22.8% | max response (KB-3-1) 1.15% | max response (NIH3T3) -24.3%
active: Potency (CRL-7250) 15000 nM | Potency (HEK293) 7500 nM

CN1CCC(=C2c3ccccc3Sc3ccccc32)CC1
active: Potency (P94_40) 10000 nM | Potency (PAD) 12600 nM | Potency (SC27B) 11200 nM | Potency (TAB109) 11200 nM | Potency (TAB113) 11200 nM | Potency (TAB165) 7940 nM | Potency (W2) 2130 nM
inactive: Potency (PC49) | max response (CRL-7250) -1.99% | outcome (HaCat [1]) | max response (KB-3-1) -16.3% | max response (NIH3T3) -14.3% | outcome (HACAT [2]) | Potency (MCC-13) | Potency (MCC-26)

OC(CCN1CCCCC1)(c1ccccc1)c1ccccc1
inactive: outcome (CRL-7250) | outcome (HaCat [1]) | max response (KB-3-1) 16.8% | max response (NIH3T3) 2.78% | outcome (HACAT [2]) | Potency (MCC-13) | Potency (MKL-1)
active: Potency (P94_40) 10000 nM | Potency (TAB113) 8910 nM | Potency (TAB165) 14100 nM | Potency (W2) 4260 nM

CC(=O)c1ccc2c(c1)N(CCCN1CCC(CCO)CC1)c1ccccc1S2
active: Potency (W2) 1020 nM
inactive: Potency (P94_40) | Potency (PAD) | Potency (PC15) | Potency (PC49) | Potency (SC27B) | Potency (TAB109) | Potency (TAB113) | Potency (TAB165) | max response (CRL-7250) -7.11% | outcome (HaCat [1]) | max response (KB-3-1) -5.25% | outcome (HACAT [2]) | Potency (MCC-13) | Potency (MCC-26) | Potency (MKL-1)

COc1cc2c(cc1OC)C(C(C(=O)N(CCc1ccc(OC)c(OC)c1OC)CCc1ccc(OC)c(OC)c1OC)c1ccccc1)=NCC2 (stereo not given)
active: Potency (P94_40) 2510 nM | Potency (PAD) 1000 nM | Potency (PC15) 2510 nM | Potency (PC26) 4780 nM | Potency (PC49) 1000 nM | Potency (SC27B) 2240 nM | Potency (TAB109) 3160 nM | Potency (TAB113) 2820 nM | Potency (TAB165) 1260 nM | Potency (W2) 1070 nM
inactive: max response (CRL-7250) -6.63% | outcome (HaCat [1]) | max response (KB-3-1) 28% | max response (NIH3T3) 0.673% | outcome (HACAT [2]) | Potency (MCC-13) | Potency (MCC-26)

CCCCC(CC)CN=C(N)NC(N)=NCCCCCCN=C(N)NC(N)=NCC(CC)CCCC (stereo not given)
active: Potency (P94_40) 1260 nM | Potency (PAD) 891 nM | Potency (PC15) 2820 nM | Potency (PC26) 1510 nM | Potency (PC49) 2240 nM | Potency (SC27B) 2000 nM | Potency (TAB109) 1120 nM | Potency (TAB113) 1780 nM | Potency (TAB165) 1260 nM | Potency (W2) 1070 nM | Potency (CRL-7250) 7500 nM | Potency (HEK293) 2990 nM | Potency (HaCat [1]) 6680 nM | Potency (MCC-13) 10600 nM | Potency (MKL-1) 1330 nM

Oc1ccc(Cl)c2cccnc12
inactive: Potency (P94_40) | Potency (PAD) | Potency (PC15) | Potency (PC26) | Potency (PC49) | Potency (SC27B) | Potency (TAB109) | Potency (TAB113) | Potency (TAB165) | outcome (CRL-7250) | outcome (HaCat [1]) | max response (KB-3-1) -11.9% | outcome (HACAT [2])
